Out of some 310,000 compounds screened, about 11,000 (3.5%) were called active. Where a call stands in place of a potency, no number is given. About 8% were inconclusive and are not listed. Calls follow the shape of the dose curve; as a rule, active = well fitted inhibition curve with a large enough effect; inconclusive = small, poorly fitted or top-dose-only effect, or effect the other way; inactive = flat fitted curve, though single readings scatter. The full list was thinned out, with actives kept by preference.
Experiment: VP16 counterscreen qHTS for inhibitors of ROR gamma transcriptional activity;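 also: Gal4-VP16 expression switched on by copper sulfate through the metallothionein promoter; nearly all actives have a fitted effect of over 50% in size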
Details: Drosophila S2 Gal4-VP16 UAS-luciferase, luminescence, 20 h; series mostly up to 53.6 µM
Potency is read from the fitted curve at half-maximal effect.

Structure (SMILES) | Potency
COc1ccc(CCn2c(-c3ccco3)nc3nc4ccccc4nc32)cc1OC | inactive
O=C(N/N=C/c1cc(Cl)cc([N+](=O)[O-])c1O)C(O)(c1ccccc1)c1ccccc1 | 891 nM (active)
O=C(c1cn(-c2ccccc2)nc1-c1cccnc1)N1CCCCC1 | inactive
CCCCN1CCNC1=S | inactive
COCc1ccc(C(=O)NC2CC(C)(C)Cc3c2cnn3-c2ccc(C)cc2)o1 (stereo not given) | inactive
CCN1CCN(C(=O)C2CCN(S(=O)(=O)c3cc(Cl)ccc3Cl)CC2)CC1 | inactive
COc1cc(-n2c(C)nc3cc(C(=O)NCc4ccco4)ccc32)cc(OC)c1OC | inactive
O=C(CSc1nnc(-c2ccccc2O)o1)NC1CCCCC1 | inactive
CCC(C)(C)NC(=O)C(c1ccc(O)cc1)N(Cc1ccco1)C(=O)CCC(=O)Nc1ccccn1 (stereo not given) | inactive
O=c1[nH]c(=S)[nH]c2[nH]c(=S)[nH]c12 | inactive
C/C(=N\Nc1ncc(Cl)cc1Cl)c1ccc(S(=O)(=O)NCc2ccco2)cc1 | 3160 nM (active)
CN(C)S(=O)(=O)c1ccc(C(=O)NCCN=C2NS(=O)(=O)c3ccccc32)cc1 | inactive
COCCN1C(=O)C(=O)/C(=C(/O)c2ccc(S(=O)(=O)N3CCOCC3)cc2)C1c1ccc(OC)c(OC)c1 (stereo not given) | inactive
CCOc1ccc2c(c1)c(=O)c(S(=O)(=O)c1ccc(C)cc1)cn2CC | inactive
O=C1CCC(C(=O)N2CCCCO2)CN1Cc1cccc(C(F)(F)F)c1 (stereo not given) | inactive
COc1ccc(NC(=O)CCS(=O)(=O)c2cc3c(cc2Cl)NC(=O)CO3)cc1OC | inactive
Cc1ccc(CNC(=O)Cc2cn(C)c3ccccc23)cc1 | inactive
COc1ccc(C=C(C#N)C#N)c(CSc2ccccn2)c1 | 15800 nM (active)
O=C1/C(=C\c2cccnc2)CN(Cc2ccccc2)C/C1=C\c1cccnc1 | 2000 nM (active)
O=C1CC(Sc2ncn[nH]2)C(=O)N1c1ccccc1 (stereo not given) | inactive
O=C(CSc1nc2nccnc2c(=O)n1Cc1cccs1)Nc1ccccc1F | inactive
O=C(Nc1cc2ccccc2oc1=O)C1CCCCC1 | inactive
O=C(Nc1cccc([N+](=O)[O-])c1)Nc1ccc(Cl)cn1 | inactive
COC(=O)c1ccc(COc2ccc(/C=C/C(=O)c3ccc(OC)c(CSCC(=O)O)c3)cc2OC)cc1 | inactive
COc1c(O)cc2oc(-c3ccc(O)c(O)c3)cc(=O)c2c1O | inactive
COC(=O)CN1C(=O)C(C)(C)Oc2ccc(C(=O)Nc3cccc(OC)c3)cc21 | inactive
COC(=O)c1cc(-c2cccs2)nc2ccccc12 | inactive
Cc1nc(NNC(=O)c2ccccc2)cc(-c2ccccc2)n1 | inactive
Cc1ccc(S(=O)(=O)Oc2ccc(/C=N/NC(=O)c3ccncc3)cc2)cc1 | inactive
COc1cc(/C=N/NC(=O)c2ccc(N3CCCC3=O)cc2)ccc1O | inactive

From PubChem BioAssay AID2546 (National Center for Advancing Translational Sciences (NCATS), 2010)
